Experimental data taken from PubChem BioAssay AID1159580 (chemical genetic matrix, 2015).
“And” between values parts separate entries of the source, which are not always exact repeats. Identical values can stand only once. Out of some 5,500 compounds screened, about 2,000 (36%) were called active. Inconclusive results (about 18%) are left out. Cut-off read from the data, not from the text of the source: active = normalized growth mostly below about 0.91 (no sharp cut-off); inconclusive = no clear call, values can overlap the other calls; inactive = mostly above about 0.92. This is one part of the list.

Assay: chemical genetic growth profiling, strain panel (AID 1159580);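 note: tested at 20 µM; growth read once vehicle control cultures reached saturation at 30 °C; 1 = growth at the plate median or of vehicle wells; lower values mean less growth of the strain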
Conditions: S. cerevisiae deletion strains, growth OD
[1] = locus YAL013W, strain DEP1, active compounds read low
[2] = locus YBR229C, strain ROT2, active compounds read low
[3] = locus YCL061C, strain MRC1, active compounds read low
[4] = locus YDL101C, strain DUN1, active compounds read low
[5] = locus YEL061C, strain CIN8, active compounds read low
[6] = locus YGR078C, strain PAC10, active compounds read low
[7] = locus YHR030C, strain SLT2, active compounds read low
[8] = locus YJR043C, strain POL32, active compounds read low
[9] = locus YJR075W, strain HOC1, active compounds read low
[10] = locus YLR039C, strain RIC1, active compounds read low
[11] = locus YLR262C, strain YPT6, active compounds read low
[12] = locus YMR263W, strain SAP30, active compounds read low
[13] = locus YNL153C, strain GIM3, active compounds read low
[14] = locus YNL322C, strain KRE1, active compounds read low

Measured: normalized growth

Cc1ccc(OCc2nnc(SCC(=O)Nc3cccc4c3OCO4)n2-c2ccccc2)c2c1CCC2
inactive: [1] 1.01 | [2] 1.01 | [3] 1 | [4] 0.992 | locus YDR150W, strain NUM1, active compounds read low 0.982 | [5] 0.99 | [6] 1 | locus YGR229C, strain SMI1, active compounds read low 0.993 | [7] 1 | locus YHR087W, strain rtc3, active compounds read low 0.992 | [8] 1 | [9] 1.01 | locus YKL190W, strain CNB1, active compounds read low 0.973 | [10] 0.991 | locus YLR058C, strain SHM2 (second series), active compounds read low 1.01 | locus YLR085C, strain ARP6, active compounds read low 0.995 | [11] 0.985 | locus YML094W, strain GIM5, active compounds read low 0.98 | locus YMR219W, strain ESC1, active compounds read low 0.999 | [12] 1.01 | locus YNL128W, strain TEP1, active compounds read low 0.984 | [13] 1 | locus YNL298W, strain CLA4 (second series), active compounds read low 0.988 | [14] 0.992 | locus YNR030W, strain Alg12, active compounds read low 0.995 | locus YPL055C, strain LGE1, active compounds read low 0.991 | locus YPL241C, strain CIN2, active compounds read low 0.999 | locus YPR135W, strain CTF4, active compounds read low 1.02

C[C@H](CCC(=O)O)[C@H]1CCC2C3C(CC[C@@]21C)[C@@]1(C)CC[C@@H](O)C[C@H]1C[C@H]3O (some centres undefined)
active: locus YDR137W, strain rgp1, active compounds read low 0.786 | locus YLR262C, strain YPT6 (second series), active compounds read low 0.799 | locus YOL147C, strain pex11, active compounds read low 1.07 [resistant] | locus YOR231W, strain MKK1, active compounds read low 0.849
inactive: [1] 1.02 | locus YAL021C, strain ccr4, active compounds read low 1.01 | locus YAL026C, strain drs2, active compounds read low 0.987 | locus YAL030W, strain snc1, active compounds read low 1.02 | locus YBL061C, strain skt5, active compounds read low 1.02 | locus YBR009C, strain hhf1, active compounds read low 0.973 | locus YBR021W, strain FUR4, active compounds read low 1.02 | locus YBR023C, strain chs3, active compounds read low 1.01 | locus YBR171W, strain sec66, active compounds read low 1 | [2] 1.02 | locus YBR231C, strain swc5, active compounds read low 1.03 | locus YBR279W, strain paf1, active compounds read low 1.01 | locus YCL011C, strain gbp2, active compounds read low 1 | locus YCL016C, strain dcc1, active compounds read low 0.982 | locus YCL029C, strain bik1, active compounds read low 1.05 | [3] 0.998 | locus YCL069W, strain vba3, active compounds read low 1.02 | locus YCR088W, strain abp1, active compounds read low 1.02 | locus YDL005C, strain med2, active compounds read low 1.01 | locus YDL035C, strain GPR1, active compounds read low 0.985 | locus YDL040C, strain nat1, active compounds read low 1.01 | locus YDL074C, strain BRE1, active compounds read low 1.09 | [4] 1.02 | locus YDL134C, strain PPH21, active compounds read low 1 | locus YDL185W, strain tfp1, active compounds read low 1.07 | locus YDL192W, strain arf1, active compounds read low 1.05 | locus YDR001C, strain nth1, active compounds read low 1.02 | locus YDR069C, strain doa4, active compounds read low 1.01 | locus YDR101C, strain arx1, active compounds read low 1.04 | locus YDR159W, strain sac3, active compounds read low 1.02 | locus YDR162C, strain NBP2, active compounds read low 1.02 | locus YDR195W, strain ref2 1.13 | locus YDR297W, strain sur2, active compounds read low 1.02 | locus YDR318W, strain mcm21, active compounds read low 1.03 | locus YDR334W, strain swr1, active compounds read low 1.04 | locus YDR335W, strain msn5, active compounds read low 1.02 | locus YDR388W, active compounds read low 1.04 | locus YDR392W, strain spt3, active compounds read low 0.923 | locus YDR502C, strain sam2, active compounds read low 1.04 | locus YEL003W, strain gim4, active compounds read low 0.998 | locus YEL037C, strain rad23, active compounds read low 1.02 | locus YEL061C, strain CIN8 (second series), active compounds read low 1.02 | [5] 1.02 | locus YER015W, strain faa2, active compounds read low 1.05 | locus YER016W, strain bim1, active compounds read low 1.01 | locus YER110C, active compounds read low 1.05 | locus YER111C, strain swi4, active compounds read low 1.02 | locus YER155C, strain BEM2 (second series), active compounds read low 1.05 | locus YER155C, strain BEM2, active compounds read low 1.04 | locus YER167W, strain BCK2, active compounds read low 1.03 | locus YFR010W, strain ubp6, active compounds read low 1.03 | locus YGL078C, strain dbp3, active compounds read low 0.953 | locus YGL086W, strain mad1, active compounds read low 1.03 | locus YGL167C, strain pmr1, active compounds read low 1.02 | locus YGL173C, strain kem1, active compounds read low 0.969 | locus YGL227W, strain vid30, active compounds read low 1.02 | locus YGL240W, strain doc1, active compounds read low 1.02 | locus YGL248W, strain PDE1, active compounds read low 1.01 | locus YGL253W, strain hxk2, active compounds read low 1.01 | [6] 1.03 | locus YGR135W, strain pre9, active compounds read low 1.02 | locus YGR252W, strain gcn5, active compounds read low 0.929 | locus YHR013C, strain ard1, active compounds read low 1.06 | locus YHR027C, strain rpn1, active compounds read low 1.01 | [7] 1.05 and 0.889 | locus YHR079C, strain IRE1 (second series), active compounds read low 1.05 | locus YHR079C, strain IRE1, active compounds read low 0.87 | locus YHR094C, strain hxt1, active compounds read low 1.05 | locus YHR129C, strain ARP1, active compounds read low 1.03 | locus YHR142W, strain chs7, active compounds read low 0.993 | locus YHR200W, strain rpn10, active compounds read low 1.06 | locus YIL066C, strain RNR3, active compounds read low 1.03 | locus YIL073C, strain SPO22, active compounds read low 1.12 | locus YIL125W, strain kgd1, active compounds read low 1.05 | locus YIR030C, strain dcg1, active compounds read low 1.05 | locus YJL092W, strain hpr5, active compounds read low 1.03 | locus YJL095W, strain BCK1 (second series), active compounds read low 1.02 | locus YJL095W, strain BCK1, active compounds read low 1.04 and 0.89 | locus YJL115W, strain asf1, active compounds read low 1.03 | locus YJL129C, strain trk1, active compounds read low 1.03 | locus YJL134W, strain LCB3, active compounds read low 1.03 | locus YJL154C, strain vps35, active compounds read low 1.03 | locus YJL164C, strain tpk1, active compounds read low 0.992 | locus YJL166W, strain qcr8, active compounds read low 0.979 | locus YJL168C, strain set2, active compounds read low 1.05 | locus YJL187C, strain SWE1 (second series), active compounds read low 1 | locus YJL187C, strain SWE1, active compounds read low 1.02 | [8] 0.999 | locus YJR066W, strain TOR1, active compounds read low 0.862 | [9] 1.04 | locus YKL009W, strain mrt4, active compounds read low 0.9 | locus YKL068W, active compounds read low 1.03 | locus YKL085W, strain MDH1 (second series), active compounds read low 1.03 | locus YKL085W, strain MDH1, active compounds read low 1.03 | locus YKL160W, strain elf1, active compounds read low 0.974 | locus YKR001C, strain vps1, active compounds read low 1.09 | locus YKR026C, strain gcn3, active compounds read low 1.03 | locus YKR091W, strain srl3, active compounds read low 1.01 | locus YLL001W, strain dnm1, active compounds read low 0.991 | locus YLL026W, active compounds read low 1.02 | locus YLL041C, strain sdh2, active compounds read low 1.03 | locus YLR027C, strain aat2, active compounds read low 1.01 | [10] 1.02 | locus YLR058C, strain SHM2, active compounds read low 1.01 | locus YLR102C, strain apc9, active compounds read low 1.05 | locus YLR113W, strain HOG1, active compounds read low 0.923 | locus YLR221C, strain rsa3, active compounds read low 0.954 | locus YLR258W, strain gsy2, active compounds read low 0.996 | [11] 0.99 | locus YLR268W, strain sec22, active compounds read low 1.03 | locus YLR320W, strain mms22, active compounds read low 0.955 | locus YLR330W, strain CHS5, active compounds read low 1.04 | locus YLR342W, strain FKS1 (second series), active compounds read low 1.04 | locus YLR342W, strain FKS1, active compounds read low 1 | locus YLR357W, strain rsc2, active compounds read low 1.09 | locus YLR370C, strain arc18, active compounds read low 0.993 | locus YLR371W, strain rom2, active compounds read low 1.07 | locus YLR384C, strain iki3, active compounds read low 1.01 | locus YLR418C, strain cdc73, active compounds read low 1.03 | locus YML016C, strain PPZ1, active compounds read low 1.02 | locus YML032C, strain rad52, active compounds read low 1.02 | locus YML120C, strain ndi1, active compounds read low 0.962 | locus YML124C, strain tub3, active compounds read low 1.05 | locus YMR058W, strain fet3, active compounds read low 1.01 | locus YMR078C, strain ctf18, active compounds read low 1.08 | locus YMR125W, strain sto1, active compounds read low 1.04 | locus YMR129W, active compounds read low 1.01 | locus YMR205C, strain PFK2, active compounds read low 0.989 | locus YMR223W, strain ubp8, active compounds read low 1.01 | locus YMR231W, strain pep5, active compounds read low 0.993 | [12] 1.02 | locus YMR307W, strain GAS1, active compounds read low 1.1 | locus YNL067W, strain RPL9B, active compounds read low 0.999 | locus YNL071W, strain lat1, active compounds read low 1.01 | [13] 1 | locus YNL183C, strain NPR1, active compounds read low 0.854 | locus YNL209W, strain ssb2, active compounds read low 1.02 | locus YNL233W, strain BNI4, active compounds read low 1.05 | locus YNL248C, strain rpa49, active compounds read low 1.01 | locus YNL250W, strain rad50, active compounds read low 1.03 | locus YNL271C, strain bni1, active compounds read low 1.01 | locus YNL298W, strain CLA4, active compounds read low 0.977 | locus YNL307C, strain MCK1, active compounds read low 1.04 | locus YNL322C, strain KRE1 (second series), active compounds read low 1.02 | [14] 1.03 | locus YNR049C, strain mso1, active compounds read low 1.01 | locus YNR052C, strain pop2, active compounds read low 0.994 | locus YOL012C, strain htz1 1.83 | locus YOR001W, strain rrp6, active compounds read low 0.979 | locus YOR061W, strain CKA2, active compounds read low 1.06 | locus YOR069W, strain VPS5, active compounds read low 1.03 | locus YOR070C, strain gyp1, active compounds read low 1.01 | locus YOR080W, strain dia2, active compounds read low 1.02 | locus YOR083W, strain WHI5, active compounds read low 0.971 | locus YOR106W, strain vam3, active compounds read low 0.928 | locus YOR136W, strain idh2, active compounds read low 1.06 | locus YOR144C, strain elg1, active compounds read low 1.04 | locus YOR184W, strain ser1, active compounds read low 1.01 | locus YOR265W, strain rbl2, active compounds read low 1.01 | locus YOR270C, strain vph1, active compounds read low 0.964 | locus YOR290C, strain snf2, active compounds read low 0.979 | locus YOR316C, strain cot1, active compounds read low 1.05 | locus YPL051W, strain arl3, active compounds read low 0.978 | locus YPL078C, strain atp4, active compounds read low 0.982 | locus YPL106C, strain sse1, active compounds read low 1.08 | locus YPL240C, strain hsp82, active compounds read low 1.01 | locus YPL256C, strain CLN2, active compounds read low 0.952 | locus YPR119W, strain clb2, active compounds read low 1.03 | locus YPR141C, strain kar3, active compounds read low 1.06 | locus YPR163C, strain tif3, active compounds read low 1.06 | locus YPR167C, strain met16, active compounds read low 1.05 | strain wtn01, active compounds read low 1.06
